Data as given in PubChem BioAssay AID1159580 (chemical genetic matrix, 2015).
In all, about 5,500 compounds went through this assay and about 2,000 (36%) were called active. Another 18% or so got no clear call; they are omitted. Cut-off read from the data, not from the text of the source: active = normalized growth mostly below about 0.91 (no sharp cut-off); inconclusive = no clear call, values can overlap the other calls; inactive = mostly above about 0.92. The list shows a part of the results.

Test: chemical genetic growth profiling, strain panel (AID 1159580);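 note: tested at 20 µM; growth read once vehicle control cultures reached saturation at 30 °C; 1 = growth at the plate median or of vehicle wells; lower values mean less growth of the strain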
Details: S. cerevisiae deletion strains, growth OD

Measured: normalized growth

O=C(NC1CCN(Cc2ccc(Cl)c(Cl)c2)CC1)c1ccccc1
active: locus YHR030C, strain SLT2, active compounds read low 0.641 | locus YOL006C, strain TOP1, active compounds read low 0.683
inactive: locus YAL013W, strain DEP1, active compounds read low 1.01 | locus YBR229C, strain ROT2, active compounds read low 1 | locus YDL101C, strain DUN1, active compounds read low 0.996 | locus YDR150W, strain NUM1, active compounds read low 0.977 | locus YEL061C, strain CIN8, active compounds read low 0.946 | locus YGR078C, strain PAC10, active compounds read low 1.01 | locus YGR229C, strain SMI1, active compounds read low 1 | locus YHR087W, strain rtc3, active compounds read low 0.987 | locus YJR043C, strain POL32, active compounds read low 1.01 | locus YJR075W, strain HOC1, active compounds read low 1.02 | locus YKL190W, strain CNB1, active compounds read low 1 | locus YLR039C, strain RIC1, active compounds read low 0.94 | locus YLR058C, strain SHM2 (second series), active compounds read low 1.01 | locus YLR085C, strain ARP6, active compounds read low 0.86 | locus YLR262C, strain YPT6, active compounds read low 0.825 | locus YML094W, strain GIM5, active compounds read low 0.889 | locus YMR219W, strain ESC1, active compounds read low 0.992 | locus YMR263W, strain SAP30, active compounds read low 0.998 | locus YNL153C, strain GIM3, active compounds read low 0.988 | locus YNL298W, strain CLA4 (second series), active compounds read low 0.986 | locus YNL322C, strain KRE1, active compounds read low 1 | locus YNR030W, strain Alg12, active compounds read low 0.96 | locus YPL055C, strain LGE1, active compounds read low 0.995 | locus YPL241C, strain CIN2, active compounds read low 0.93 | locus YPR135W, strain CTF4, active compounds read low 0.783
